High-throughput results (PubChem)
An excerpt weighted towards active compounds, which were near 1.6% of everything screened.
pAkt inh – Akt phosphorylation inhibition; AID 651550; Neuro2A IGF-stimulated pAkt S473 HTRF, 20 min; stronger effect = lower value; activity change, % for hits at 50 µM; 360,000 compounds, 0.32% hits; in the data active = activity change below about -80%; inconclusive = mostly about -51% to -80%; note: % is set by controls: 0 for no effect and ±100 for the full control effect
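Neuro2A cells in DMEM with 0.5% FBS, overnight at 37 deg C, given compound at single 50 µM final, then IGF (6 nM final) for 20 min at 37 deg C. Lysed; phospho-Akt Ser473 by HTRF after 24 h, 665/615 ratio.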
Glioma ERSR ind – induces the endoplasmic reticulum stress response in human glioma cells | Potency, µM, for the others: at the highest dose activation, actives largely listed as activators | U87-MG GRP78 promoter luciferase reporter, 16 h | 420,000 compounds, 0.02% hits | AID 602332; active = well fitted activation curve with a large enough effect; inconclusive = small, poorly fitted or top-dose-only effect; inactive = no such curve, though single readings can be large or run the other way; note: potency is the fitted concentration of half-maximal effect; series mostly up to about 76 µM; % of control where 0% means no effect; nearly all actives have a fitted effect of over 35% in size
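Stably transfected U87-MG glioma cells carrying a GRP78-based luciferase sensor; 16 h compound incubation. Luminescence end-point read 10 min after Bright-Glo addition at room temperature.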
hERG WT inh – inhibitors of human wildtype KCNH2 potassium channel; Q12809; U2OS, BacMam KCNH2, thallium flux FluxOr; stronger effect = lower value; activity change, % at 1.84 µM; 340,000 compounds, 0.37% hits;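 active = maximum activity change below -70%; inconclusive = maximum activity change between -70% and -50%; inactive = maximum activity change above -50%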; note: % is set by controls: 0 for no effect and ±100 for the full control effect
Target sequence (Q12809 whole entry, looked up): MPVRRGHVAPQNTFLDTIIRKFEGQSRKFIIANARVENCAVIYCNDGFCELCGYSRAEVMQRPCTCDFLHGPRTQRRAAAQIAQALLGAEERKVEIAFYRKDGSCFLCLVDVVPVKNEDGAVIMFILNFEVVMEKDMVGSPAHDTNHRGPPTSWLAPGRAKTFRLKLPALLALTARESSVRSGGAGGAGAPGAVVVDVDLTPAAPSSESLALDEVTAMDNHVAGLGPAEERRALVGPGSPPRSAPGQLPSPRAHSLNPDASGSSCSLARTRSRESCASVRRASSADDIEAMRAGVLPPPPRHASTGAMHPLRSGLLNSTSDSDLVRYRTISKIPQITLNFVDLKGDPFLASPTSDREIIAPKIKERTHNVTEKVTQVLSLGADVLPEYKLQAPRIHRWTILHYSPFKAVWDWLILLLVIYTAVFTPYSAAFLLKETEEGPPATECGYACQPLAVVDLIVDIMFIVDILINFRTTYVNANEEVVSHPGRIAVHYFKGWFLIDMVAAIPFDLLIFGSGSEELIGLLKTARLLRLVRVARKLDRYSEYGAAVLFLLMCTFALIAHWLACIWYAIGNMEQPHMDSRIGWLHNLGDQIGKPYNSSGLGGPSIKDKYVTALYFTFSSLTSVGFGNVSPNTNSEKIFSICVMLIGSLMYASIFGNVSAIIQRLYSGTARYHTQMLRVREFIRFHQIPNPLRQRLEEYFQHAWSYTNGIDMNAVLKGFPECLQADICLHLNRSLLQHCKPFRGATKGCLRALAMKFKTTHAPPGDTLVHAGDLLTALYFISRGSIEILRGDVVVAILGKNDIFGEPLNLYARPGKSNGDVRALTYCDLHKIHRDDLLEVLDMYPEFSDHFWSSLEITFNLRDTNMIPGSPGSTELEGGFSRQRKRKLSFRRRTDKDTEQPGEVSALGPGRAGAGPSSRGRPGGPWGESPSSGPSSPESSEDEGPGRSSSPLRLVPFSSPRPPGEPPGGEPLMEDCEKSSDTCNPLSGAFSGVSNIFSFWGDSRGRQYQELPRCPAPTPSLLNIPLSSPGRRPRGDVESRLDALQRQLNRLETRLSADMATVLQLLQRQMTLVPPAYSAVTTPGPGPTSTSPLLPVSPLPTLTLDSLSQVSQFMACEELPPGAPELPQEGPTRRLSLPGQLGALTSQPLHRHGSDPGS
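U2OS cells were transduced with wild-type KCNH2 virus (2.03 x 10^8 / mL) for 4 h at room temperature, then cultured overnight at 37 C. Thallium flux was read with FluxOr dye. Rate constants were normalized to DMSO controls.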
KCNH2 3.1 inh – KCNH2 3.1 (human) potassium channel inhibition; activity change, % (tested at about 1.8 µM); 340,000 compounds, 0.95% hits; U2OS KCNH2 3.1, thallium flux FluxOr; stronger effect = lower value;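 active = maximum activity change below -70%; inconclusive = maximum activity change from -70% to -50%; inactive = maximum activity change above -50%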;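 note: thallium influx rate constant from kinetic fluorescence after stimulation buffer; % is set by controls: 0 for no effect and ±100 for the full control effect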
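Kinetic fluorescence (2 min after stimulation buffer) measures Tl+ influx through KCNH2 3.1 expressed by viral transduction in U2OS cells; the rate constant is normalized against DMSO controls serving as positive and negative references.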
gsp antag – antagonists of gsp mutant (McCune-Albright syndrome) | gsp-mutant cells, cAMP HTRF, 30 min | Potency, µM (doses to about 76.9 µM), without a hit: at the top dose activity change, negative = inhibition, hits mostly inhibitors | 340,000 compounds, 0.4% hits; calls by dose curve; cell line not stated here;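 note: intracellular cAMP measured with PDE inhibitor Ro 20-1724 present during compound exposure; potency is the fitted concentration of half-maximal effect; % is set by controls: 0 for no effect and ±100 for the full control effect; nearly all actives have a fitted effect of over 65% in size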
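Cells in G418 medium, seeded 16-24 h, 37C; buffer exchange to DPBS + 1 mM CaCl2, 0.5 mM MgCl2, 0.05% BSA; cpds in DMSO + […] (300 uM stock), 30 min 37C; HTRF cAMP detection.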
gsp ag – activates gsp, the McCune-Albright syndrome mutation. gsp mutant cells, cAMP HTRF, 30 min. Potency, µM (series often up to 76.9 µM), for the others: at the highest dose activation (cAMP increase), actives largely listed as activators. 340,000 compounds, 0.13% hits; active = well fitted activation curve with a large enough effect; inconclusive = small, poorly fitted or top-dose-only effect, or another doubt; inactive = no such curve, though single readings can be large or run the other way; cell line not stated here;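 note: phosphodiesterase inhibitor Ro 20-1724 added with compounds to block cAMP breakdown; potency is the fitted concentration of half-maximal effect; nearly all actives have a fitted effect of over 60% in size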
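Cells in DMEM/10% FBS with G418 were pretreated with compounds in DMSO plus […] (300 uM stock) for 30 min at 37C. cAMP was measured by HTRF (cAMP-d2 plus anti-cAMP antibody-K) after 30 min at room temperature.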
* marks the source's active call; other numbers are inactive results; [ ] = another dose, or the depositor's remark.

Results for COc1cc(=O)n2c(c1C(=O)N(C)Cc1nonc1C)CCN(Cc1ccccc1F)CC2 ?
Glioma ERSR ind: -3%

What do the screens show for `Cc1cccc(Cn2c(SCCN3CCCCC3)nc3c2c(=O)[nH]c(=O)n3C)c1`?
pAkt inh: inactive; Glioma ERSR ind: -1%; hERG WT inh: -34; KCNH2 3.1 inh: -81*; gsp antag: 6%; gsp ag: -16%

What do the screens show for `CC(NCc1cccc(OCc2ccccc2)c1)C(O)c1ccccc1` (stereo not given)?
pAkt inh: inactive; Glioma ERSR ind: -2%; hERG WT inh: 22; KCNH2 3.1 inh: -148*; gsp antag: 9%; gsp ag: -15%

How did CCNC(=O)Cc1c(OC)ccc2cc(Br)ccc12 do in these assays?
pAkt inh: inactive; Glioma ERSR ind: -3%; hERG WT inh: -4; KCNH2 3.1 inh: 11; gsp antag: 9%; gsp ag: inconclusive

What do the screens show for `CN(C)S(=O)(=O)c1ccc2c(c1)/C(=C/c1cc3c([nH]1)CCCC3)C(=O)N2`?
pAkt inh: inactive; Glioma ERSR ind: -4%; hERG WT inh: 0; KCNH2 3.1 inh: -7; gsp antag: 10µM*

How did Cc1ccc2c(c1)N(C(=O)CCC(=O)NCCCN1CCOCC1)CCO2 do in these assays?
pAkt inh: inactive; Glioma ERSR ind: -3%; hERG WT inh: -4; KCNH2 3.1 inh: -128*; gsp antag: 9%; gsp ag: 2%

How did COc1ccc2c(C)cc(N3CCN(c4ccc(F)cc4)CC3)nc2c1 do in these assays?
pAkt inh: inactive; Glioma ERSR ind: -3%; hERG WT inh: -35; KCNH2 3.1 inh: -91*; gsp antag: -1%; gsp ag: 7%

Results for Cc1c(C(=O)NCc2ccc(F)cc2)sc2ncnc(NCC3CCCO3)c12 (stereo not given) ?
Glioma ERSR ind: -4%

Results for CCOc1ccc(NC(=O)C2CC(C)=C(C)CC2C(=O)O)cc1 (stereo not given) ?
pAkt inh: -119%*; Glioma ERSR ind: -1%; hERG WT inh: 3; KCNH2 3.1 inh: 4; gsp antag: -5%; gsp ag: -20%

Results for CN(c1ccccc1)S(=O)(=O)c1ccc(Cl)c(C(=O)NC2=NCCS2)c1 ?
pAkt inh: inactive; Glioma ERSR ind: -2%; hERG WT inh: 31; KCNH2 3.1 inh: 2; gsp antag: 3%; gsp ag: -46%

How did Cc1cc2nc(SCC(=O)Nc3nonc3C)c3c(c2cc1C)CCCC3 do in these assays?
pAkt inh: -91%*; Glioma ERSR ind: -3%; hERG WT inh: -4; KCNH2 3.1 inh: -6; gsp antag: 0%; gsp ag: 14%

How did CCCCN(CCCC)CCNC(=O)c1cn(CC)c2ccc(S(=O)(=O)N(C)C3CCCCC3)cc2c1=O do in these assays?
pAkt inh: inactive; Glioma ERSR ind: 2%; hERG WT inh: -70*; KCNH2 3.1 inh: -83*; gsp antag: 8%; gsp ag: -8%

How did CCC1CN(CCNC(=O)c2ccc3c(c2)OCCO3)Cc2cc(OC)ccc2O1 (stereo not given) do in these assays?
Glioma ERSR ind: -3%

How did CCOC(=O)c1ccccc1NC(=O)Cn1cnc2c1c(=O)n(C)c(=O)n2C do in these assays?
Glioma ERSR ind: -2%; hERG WT inh: -8; KCNH2 3.1 inh: 7; gsp antag: 13%; gsp ag: 28µM*

Results for CCC1CCCCN1CCCNC(=O)c1ccc(/C=C2/Sc3ccccc3NC2=O)cc1 (stereo not given) ?
pAkt inh: inactive; Glioma ERSR ind: -3%; hERG WT inh: inconclusive; KCNH2 3.1 inh: -96*; gsp antag: 2%; gsp ag: 2%

Results for Cc1cc(C(=O)N2CCCC(N3CCN(c4cccc(C(F)(F)F)c4)CC3)C2)n[nH]1 (stereo not given) ?
pAkt inh: inactive; Glioma ERSR ind: inconclusive; hERG WT inh: 19; KCNH2 3.1 inh: -15; gsp antag: -2%; gsp ag: -1%

Results for CC(C)(C)c1ccc(C(=O)NC(=S)NNC(=O)c2cccs2)cc1 ?
pAkt inh: inactive; Glioma ERSR ind: 14µM*; hERG WT inh: -2; KCNH2 3.1 inh: 12; gsp antag: -1%; gsp ag: -20%

Results for c1ccc(Oc2ccc(-c3ccnc4nc(N5CCOCC5)nn34)cc2)cc1 ?
pAkt inh: inactive; Glioma ERSR ind: 1%; hERG WT inh: -10; KCNH2 3.1 inh: -118*; gsp antag: -17%; gsp ag: 34%

Results for CC(=O)N1CCN(C(=O)c2ccc(S(=O)(=O)Nc3cccc(C(F)(F)F)c3)cc2)CC1 ?
pAkt inh: inactive; Glioma ERSR ind: -2%; hERG WT inh: 0; KCNH2 3.1 inh: 20; gsp antag: inconclusive; gsp ag: 11%[15.4 µM]

How did CCOC(=O)C1(Cc2ccc(Cl)cc2)CCN(C2CCC2)CC1 do in these assays?
pAkt inh: inactive; Glioma ERSR ind: -2%; hERG WT inh: 8; KCNH2 3.1 inh: -4; gsp antag: 4%; gsp ag: 0%[15.4 µM]

How did CC(=O)c1ccc(OC(=O)c2cccs2)cc1 do in these assays?
pAkt inh: inactive; Glioma ERSR ind: -4%; hERG WT inh: -25; KCNH2 3.1 inh: -5; gsp antag: -1%; gsp ag: 9%

What do the screens show for `Cc1ccc(Nc2nc(Nc3ccc(Cl)cc3)nc(N3CCOCC3)n2)cc1`?
Glioma ERSR ind: -4%

How did COc1cc(NS(=O)(=O)c2ccc(NC(C)=O)cc2)nc(OC)n1 do in these assays?
pAkt inh: inactive; Glioma ERSR ind: -6%; hERG WT inh: -44; KCNH2 3.1 inh: 0; gsp antag: 2%; gsp ag: 0%

Results for O=C(NCC(=O)N(c1cccnc1)C(C(=O)NC1CCCCC1)c1ccccc1F)c1ccco1 (stereo not given) ?
pAkt inh: inactive; Glioma ERSR ind: -3%; hERG WT inh: -149*; KCNH2 3.1 inh: -193*; gsp antag: 8%; gsp ag: 9%

What do the screens show for `Cc1ncc(CN2CCC(CO)(Cc3ccccc3)CC2)s1`?
pAkt inh: inactive; Glioma ERSR ind: 0%; hERG WT inh: 3; KCNH2 3.1 inh: 9; gsp antag: 17%; gsp ag: 3%

How did N#C/C(=C/c1cn(-c2ccccc2)nc1-c1cccc(OCc2ccc(F)cc2)c1)C(=O)NCCCn1ccnc1 do in these assays?
pAkt inh: inactive; Glioma ERSR ind: 0%; hERG WT inh: -25; KCNH2 3.1 inh: -92*; gsp antag: 0%; gsp ag: -1%[15.4 µM]

What do the screens show for `O=C(NCC(=O)N(c1cccnc1)C(C(=O)NC1CCCC1)c1ccccc1)c1ccco1` (stereo not given)?
pAkt inh: inactive; Glioma ERSR ind: -4%; hERG WT inh: 8; KCNH2 3.1 inh: -11; gsp antag: -4%; gsp ag: 16%[15.4 µM]

How did O=C(COc1cccnc1[N+](=O)[O-])N1CCN(S(=O)(=O)c2ccccc2)CC1 do in these assays?
pAkt inh: inactive; Glioma ERSR ind: -6%; hERG WT inh: 3; KCNH2 3.1 inh: 1; gsp antag: 50µM*; gsp ag: 10%
